Reference: PubChem BioAssay
The source made the active and inactive calls. Unless noted, no rule for the calls is given here.

Assays:
[1] = tested on: Wnt5a (protein binding on small-molecule microarray); assay: small molecules binding Wnt5a protein – biophysical, small-molecule microarray, 635/667 nm fluorescence, primary screen (AID 1142); details: 635 nm fluorescence, higher = more signal;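 also: fluorescence read at 667 nm with signal to noise per printed feature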
[2] = ATP-based viability of Huh7 replicon cells – cell-based, CellTiter-Glo luminescence, basal, 48 h, cytotoxicity control for HCV replication inhibitor project, primary screen (AID 1143); details: higher = more signal, called active from +8 up or from −8 down;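 also: Huh7 hepatoma cells carrying a hepatitis C replication reporter with no stimulus; test concentration not given here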
[3] = Pseudomonas biofilm growth suppression – PAO1 strain, BacTiter-Glo luminescence, LB-PBS, primary screen (AID 1144); details: P. aeruginosa PAO1 biofilm, 12 h, higher = more signal
[4] = basal CRE-LacZ reporter activity in PC12 – cell-based, unstimulated, primary screen (AID 1145); details: no forskolin, luminescence, 4.5 h, higher = more signal, called active from +8 up or from −8 down
[5] = forskolin-driven CRE-LacZ activity in PC12 – cell-based, CRE-LacZ reporter, forskolin-stimulated, primary screen (AID 1146); details: luminescence, 4.5 h, higher = more signal, called active from +8 up or from −8 down;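 also: PC12 cells with 6xCRE LacZ reporter stimulated by forskolin 10 µM; beta-galactosidase reporter signal reflecting CREB driven transcription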
[6] = molecular target: Streptavidin (Streptomyces avidinii) (UniProt P22629); assay: compounds binding control protein streptavidin – biophysical, small-molecule microarray, 635/667 nm fluorescence, artefact control for SMM compound annotation, primary screen (AID 1147); details: higher = more signal;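 also: signal reflects streptavidin binding to arrayed compounds as a control protein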
[7] = probe aInhba binding on compound microarray – biochemical, small-molecule microarray, 635/667 nm fluorescence, primary screen (AID 1148); details: higher = more signal;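 also: score merges 667nm spot fluorescence with signal-to-noise for antibody binding to printed compounds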
Torsin-1A (Homo sapiens) [8] = molecular target: Torsin-1A (Homo sapiens) (UniProt O14656); assay: TOR1A wild-type binding on microarray – cell lysate, small-molecule microarray, lysate, 635/667 nm, primary screen (AID 1149); details: COS7 hTOR1A-WT lysate, 635 nm fluorescence, higher = more signal
Torsin-1A (Homo sapiens) [9] = molecular target: Torsin-1A (Homo sapiens) (UniProt O14656); assay: torsin A mutant lysate binding on microarrays – cell lysate, small-molecule microarray, COS7 lysate, 635/667 nm fluorescence, primary screen (AID 1150); details: COS7 hTOR1A mutant lysate, 635 nm fluorescence, higher = more signal;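 also: score pools 667 nm emission and signal to noise measuring lysate protein binding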
[10] = tested on: Sonic hedgehog protein (Shh); assay: Sonic hedgehog microarray binding compounds – biochemical, small-molecule microarray, 635/667 nm fluorescence, primary screen (AID 1151); details: 635 nm fluorescence, higher = more signal;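 also: Shh protein binding to compounds spotted on small-molecule microarray slides; score combines spot fluorescence intensity with signal-to-noise across triplicate slides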
[11] = optical density shifts of acrAB sulA E. coli – strain DRC41, OD650, 48 h, E. coli filamentation inducer project, primary screen (AID 1152); details: higher = more signal, called active from +8 up or from −8 down;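 also: E. coli MC1000 strain DRC41 lacking acrAB efflux pump and sulA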
[12] = probe aLefty1 binding on compound microarray – biochemical, small-molecule microarray, 635/667 nm fluorescence, primary screen (AID 1153); details: higher = more signal;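 also: score merges spot fluorescence with signal-to-noise ratio from the scanned slide images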
[13] = plasmodial surface anion channel blockers, osmotic lysis – cell-based, P. falciparum Indochina, OD700, 1 h, primary screen (AID 1154); details: P. falciparum Indochina infected RBC osmotic lysis, higher = more signal, called active from +8 up or from −8 down
[14] = plasmodial surface anion channel blockers, osmotic lysis – cell-based, P. falciparum Indochina, OD700, 2 h, primary screen (AID 1155);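 also: lysis reports solute entry through the parasite surface anion channel PSAC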; details: P. falciparum Indochina infected erythrocytes, higher = more signal, called active from +8 up or from −8 down
[15] = changes in parasitized red cell lysis, either direction – P. falciparum Indochina, OD700, 3 h, PSAC antagonist project, primary screen (AID 1156); details: P. falciparum-infected erythrocytes, osmotic lysis, higher = more signal, called active from +8 up or from −8 down
[16] = plasmodial surface anion channel blockers, osmotic lysis – cell-based, P. falciparum Indochina, OD700, 18 h, primary screen (AID 1157); details: P. falciparum Indochina infected erythrocytes, osmotic lysis OD700, 18 h; higher = more signal, called active from +8 up or from −8 down
[17] = S6 kinase pathway phospho-S6 level changes – cell-based, A549, cytoblot, luminescence, serum-stimulated, primary screen (AID 1158); details: 5 h, higher = more signal;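 also: serum-stimulated A549 lung adenocarcinoma cells; signal is phosphorylated S6 detected by cytoblot immunostaining with HRP secondary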
[18] = molecular target: NADPH oxidase 2 (Homo sapiens) (UniProt P04839); assay: compounds shifting NOX2 Amplex Red fluorescence – cell-based, HEK293-NOX2, PMA-stimulated, NOX inhibitor project, primary screen (AID 1159); details: 45 min, higher = more signal, called active from +8 up or from −8 down; also: test concentration not given here
[19] = molecular target: NADPH oxidase 4 (Homo sapiens) (UniProt Q9NPH5); assay: compounds shifting NOX4 Amplex Red fluorescence – cell-based, HEK293-NOX4, tetracycline-induced, NOX inhibitor project, primary screen (AID 1160); details: HEK293-NOX4, Amplex Red H2O2 fluorescence, 45 min; higher = more signal, called active from +8 up or from −8 down
[20] = molecular target: NADPH oxidase 5 (Homo sapiens) (UniProt Q96PH1); assay: compounds shifting NOX5 Amplex Red fluorescence – cell-based, HEK293-NOX5, NOX inhibitor project, primary screen (AID 1161); details: HEK293-NOX5, ionomycin, 45 min, higher = more signal
NADPH oxidase 5 (Homo sapiens), sequence (Q96PH1 whole entry, looked up): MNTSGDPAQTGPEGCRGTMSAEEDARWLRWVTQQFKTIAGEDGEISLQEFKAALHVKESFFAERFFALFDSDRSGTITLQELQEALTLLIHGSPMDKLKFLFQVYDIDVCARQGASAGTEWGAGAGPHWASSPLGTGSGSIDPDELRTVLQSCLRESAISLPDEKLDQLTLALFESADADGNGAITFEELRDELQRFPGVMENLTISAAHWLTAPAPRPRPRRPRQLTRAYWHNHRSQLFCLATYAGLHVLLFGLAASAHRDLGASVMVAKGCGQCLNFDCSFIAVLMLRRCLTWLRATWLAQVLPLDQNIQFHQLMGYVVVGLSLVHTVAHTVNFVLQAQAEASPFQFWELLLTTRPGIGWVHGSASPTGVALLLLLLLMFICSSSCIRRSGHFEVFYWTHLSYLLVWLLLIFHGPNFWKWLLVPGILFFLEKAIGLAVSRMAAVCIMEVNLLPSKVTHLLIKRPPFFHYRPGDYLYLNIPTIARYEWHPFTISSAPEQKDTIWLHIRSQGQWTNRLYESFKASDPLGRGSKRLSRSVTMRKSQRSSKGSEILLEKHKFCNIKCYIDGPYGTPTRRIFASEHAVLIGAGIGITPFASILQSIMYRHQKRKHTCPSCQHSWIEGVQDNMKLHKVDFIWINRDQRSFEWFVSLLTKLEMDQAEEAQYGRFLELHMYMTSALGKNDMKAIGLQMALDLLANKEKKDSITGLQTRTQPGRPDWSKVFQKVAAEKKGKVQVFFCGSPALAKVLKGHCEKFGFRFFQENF

Torsin-1A (Homo sapiens), sequence (O14656 whole entry, looked up): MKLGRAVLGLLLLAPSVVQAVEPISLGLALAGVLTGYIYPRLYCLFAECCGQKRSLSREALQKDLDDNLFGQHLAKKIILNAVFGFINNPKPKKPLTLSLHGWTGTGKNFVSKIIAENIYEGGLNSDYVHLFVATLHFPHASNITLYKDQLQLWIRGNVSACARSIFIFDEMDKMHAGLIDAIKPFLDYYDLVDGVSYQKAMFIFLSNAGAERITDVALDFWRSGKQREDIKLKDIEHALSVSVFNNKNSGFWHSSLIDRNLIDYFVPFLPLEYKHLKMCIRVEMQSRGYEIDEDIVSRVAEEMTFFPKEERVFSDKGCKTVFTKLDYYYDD
Streptavidin (Streptomyces avidinii), sequence (P22629 whole entry, looked up): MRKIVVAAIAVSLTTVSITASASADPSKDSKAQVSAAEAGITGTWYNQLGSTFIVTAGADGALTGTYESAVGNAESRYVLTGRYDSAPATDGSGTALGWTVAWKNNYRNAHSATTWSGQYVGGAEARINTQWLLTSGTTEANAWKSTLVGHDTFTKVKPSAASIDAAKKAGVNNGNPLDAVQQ
NADPH oxidase 2 (Homo sapiens), sequence (P04839 whole entry, looked up): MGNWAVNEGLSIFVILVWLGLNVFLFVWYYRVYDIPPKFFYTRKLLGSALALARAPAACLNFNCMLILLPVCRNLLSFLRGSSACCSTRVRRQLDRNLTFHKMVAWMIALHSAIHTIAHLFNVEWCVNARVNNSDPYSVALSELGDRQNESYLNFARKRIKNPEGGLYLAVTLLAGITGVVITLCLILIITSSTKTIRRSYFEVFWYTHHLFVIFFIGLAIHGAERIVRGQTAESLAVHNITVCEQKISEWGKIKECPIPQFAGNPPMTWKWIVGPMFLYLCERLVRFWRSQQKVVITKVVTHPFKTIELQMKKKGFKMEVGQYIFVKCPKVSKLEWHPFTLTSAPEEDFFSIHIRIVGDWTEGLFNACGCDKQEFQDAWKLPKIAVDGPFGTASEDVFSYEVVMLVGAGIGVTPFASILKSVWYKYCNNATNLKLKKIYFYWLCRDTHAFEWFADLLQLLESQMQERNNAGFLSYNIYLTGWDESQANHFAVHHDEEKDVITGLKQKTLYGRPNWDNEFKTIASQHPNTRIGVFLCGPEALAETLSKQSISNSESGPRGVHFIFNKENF
NADPH oxidase 4 (Homo sapiens), sequence (Q9NPH5 whole entry, looked up): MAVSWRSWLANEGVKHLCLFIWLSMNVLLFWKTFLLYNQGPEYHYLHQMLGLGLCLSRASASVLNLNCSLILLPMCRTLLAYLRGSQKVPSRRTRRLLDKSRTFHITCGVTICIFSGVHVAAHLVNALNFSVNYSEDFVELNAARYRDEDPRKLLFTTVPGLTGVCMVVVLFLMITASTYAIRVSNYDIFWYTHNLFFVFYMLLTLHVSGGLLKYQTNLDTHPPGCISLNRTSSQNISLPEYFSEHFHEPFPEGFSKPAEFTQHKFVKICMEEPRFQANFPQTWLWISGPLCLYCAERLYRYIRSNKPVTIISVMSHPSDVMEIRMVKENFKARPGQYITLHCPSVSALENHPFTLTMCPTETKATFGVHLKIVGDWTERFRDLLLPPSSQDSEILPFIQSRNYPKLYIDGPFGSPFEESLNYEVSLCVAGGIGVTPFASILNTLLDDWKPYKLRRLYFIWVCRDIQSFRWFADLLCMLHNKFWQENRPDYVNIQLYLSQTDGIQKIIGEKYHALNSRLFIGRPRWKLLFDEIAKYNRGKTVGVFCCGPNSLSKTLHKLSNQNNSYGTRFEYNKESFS

Row | Compound | composite z-score [1] | z-score [2] | z-score [3] | z-score [4] | z-score [5] | composite z-score [6] | composite z-score [7] | composite z-score (Torsin-1A (Homo sapiens) [8]) | composite z-score (Torsin-1A (Homo sapiens) [9]) | composite z-score [10] | z-score [11] | composite z-score [12] | z-score [13] | z-score [14] | z-score [15] | z-score [16] | z-score [17] | z-score [18] | z-score [19] | z-score [20]
1 | O=C1OCC=C[C@H]2OC34C=CCN(CCN5CCOCC5)C(=O)[C@H]3N(CCCCCCO)C(=O)[C@@H]4[C@@H]12 (stereo not given in full) | 0.0272 | -0.39 (inactive) | 1.73 (inactive) | 0.862 (inactive) | -0.201 (inactive) | -0.278 | -0.0604 | 0.135 | -0.0406 | 0.572 | -0.416 (inactive) | 0.0253 | 4.96 (inactive) | 1.32 (inactive) | 1.21 (inactive) | 0.404 (inactive) | 1.07 | 1.51 (inactive) | -0.325 (inactive) | 1.92
2 | COCCOC(=O)N1C(=O)[C@@]2(c3ccccc31)[C@H](C(=O)N1CCCCCCC1)[C@H]1C(=O)O[C@H](c3ccccc3)[C@H](c3ccccc3)N1[C@@H]2c1ccccc1OCCO | 1.09 | -2.56 (inactive) | -0.699 (inactive) | 0.0384 (inactive) | 0.207 (inactive) | 2.79 | 1.76 | 1.27 | 1.76 | 1.3 | -0.946 (inactive) | 2.79 | 1.49 (inactive) | 0.529 (inactive) | 0.537 (inactive) | 0.49 (inactive) | -0.408 | 0.966 (inactive) | 0.739 (inactive) | 1.24
3 | CC[C@@H]1C=C(C(=O)O)[C@H](c2ccc(C(C)C)cc2)N1S(=O)(=O)c1ccc(C)cc1 | 0.764 | -0.822 (inactive) | 0.448 (inactive) | -0.0137 (inactive) | -0.0578 (inactive) | 0.939 | 0.432 | 0.145 | 1.22 | 0.34 | -0.646 (inactive) | 1.36 | 0.998 (inactive) | 0.845 (inactive) | 0.105 (inactive) | 0.709 (inactive) | -0.334 | 0.685 (inactive) | -0.418 (inactive) | -0.0711
4 | C=C(CCCC)/C(=C/C[C@H](OC(C)=O)c1ccc(CO)o1)c1cc(C(=O)OC)ccc1OC | 0.244 | -3.43 (inactive) | -0.193 (inactive) | 0.709 (inactive) | 0.0467 (inactive) | 0.772 | 0.0622 | 0.206 | -0.0953 | 1.53 | 0.302 (inactive) | -0.0501 | 1.99 (inactive) | -0.526 (inactive) | 1.62 (inactive) | -2.02 (inactive) | 1.61 | -0.764 (inactive) | -0.262 (inactive) | -1.54
5 | CCCCCCCCCCC(O)C1C=CC2C(=O)N(c3ccccc3)C(=O)C2N1Nc1ccc([N+](=O)[O-])cc1 (stereo not given) | 0.207 | -2.71 (inactive) | -0.214 (inactive) | 0.285 (inactive) | 0.925 (inactive) | 0.811 | -0.0059 | 0.0415 | 0.227 | 0.358 | -1.14 (inactive) | 0.315 | 5.24 (inactive) | 2.56 (inactive) | -1.8 (inactive) | 2.11 (inactive) | -0.235 | 0.309 (inactive) | -0.243 (inactive) | 0.627
6 | CS(=O)(=O)CCOC(=O)C1=CC(c2ccc(CO)cc2)=CC(c2cccs2)N(Cc2cccc(OC(F)(F)F)c2)C=C1C(=O)OCCS(C)(=O)=O (stereo not given) | 0.104 | -3.67 (inactive) | 0.676 (inactive) | 0.695 (inactive) | -2.12 (inactive) | 1.72 | 0.0047 | 1.45 | 0.543 | 0.75 | -2.86 (inactive) | 0.0575 | 14.8 (active) | 4.37 (inactive) | 0.869 (inactive) | 1.95 (inactive) | 0.158 | -2.07 (inactive) | -1.09 (inactive) | -2.37
7 | CCCNC(=O)[C@@]1(c2ccc([N+](=O)[O-])cc2)CC(=O)N(CC23CC4CC(CC(C4)C2)C3)[C@@H]1c1ccc(CO)cc1I | 0.572 | -5.46 (inactive) | 0.468 (inactive) | 0.234 (inactive) | 0.299 (inactive) | 0.131 | 0.834 | 0.253 | 0.55 | 0.825 | 0.0121 (inactive) | 0.181 | 26 (active) | 13.3 (active) | 1.82 (inactive) | 1.87 (inactive) | -0.151 | 1.15 (inactive) | -0.037 (inactive) | 2.21
8 | C=C(CCCC)C(=O)CC[C@H](OC(=O)c1ccccc1-c1ccccc1C(=O)O)c1ccc(CO)o1 | 0.123 | 0.0343 (inactive) | -0.976 (inactive) | -0.177 (inactive) | -0.56 (inactive) | 1.5 | 0.0154 | 0.472 | 0.622 | 1.99 | -0.002 (inactive) | -0.0984 | 1.69 (inactive) | 0.241 (inactive) | 1.2 (inactive) | 0.16 (inactive) | -0.16 | 0.333 (inactive) | -0.269 (inactive) | -1.15
9 | O=C1OCCC/C=C\[C@H]2OC34C=CCN(Cn5nnc6ccccc65)C(=O)[C@H]3N(CCCO)C(=O)[C@@H]4C12 (stereo not given in full) | -0.8 | 0.464 (inactive) | -0.354 (inactive) | -0.623 (inactive) | 0.168 (inactive) | -1.29 | -0.182 | -2.04 | 1.14 | -0.144 | 0.0048 (inactive) | 0.123 | 1.16 (inactive) | 0.614 (inactive) | -0.443 (inactive) | 0.261 (inactive) | 1.16 | 0.821 (inactive) | 0.689 (inactive) | 2.02
